# Measurements from PubChem BioAssay (Tox21).
# Records with an inconclusive call do not appear. Unmarked numbers belong to inactive results. Activity calls are given as the source filed them. Calls follow the shape of the dose curve; as a rule, active = well fitted cell-killing curve with a large enough effect in the repeat runs; inconclusive = weak or mixed curves, or effect the other way; inactive = flat fitted curve, though single readings scatter.
# Experiment: qHTS RealTime-Glo MT Cell Viability Assay in HEK293 cells - 8 hour (AID 1224887); also: nearly all actives have a fitted effect of over 50% in size; as to activity change, negative = cytotoxicity: top concentration of the series differs between compounds
# Details: RealTime-Glo luminescence; series mostly up to 76.8 µM; activity change, negative = cytotoxicity: at the top concentration
# Text: U.S. Tox21 Program National Center for Advancing Translational Sciences [NCATS] NIH Chemical Genomics Center [NCGC] U.S. Environmental Protection Agency [EPA] National Institutes of Environmental Health Sciences [NIEHS] National Toxicology Program [NTP] U.S. Food and Drug Administration [FDA] Tox21 Assay Overview: Measure of cell viability is critical in the cell-base assay. Analysis of cell viability is necessary for the characterization of cell responses to cytotoxic drugs and environmental stress. A RealTime-Glo MT Cell Viability Assay to monitor cell viability in real time of continues cell culture during 40 hours of compound treatment was used to screen Tox21 10K library compounds in Hek293 cells. The RealTime-Glo MT Cell Viability Assay is a nonlytic, homogeneous, bioluminescent method to measure cell viability in real time using a simple, plate-based method. The assay involves adding NanoLuc luciferase and a cell-permeant prosubstrate to cells in culture. Viable cells reduce the proprietary prosubstrate to generate a substrate for NanoLuc luciferase. This substrate diffuses from cells into the surrounding culture medium, where it is rapidly used by the NanoLuc Enzyme to produce a luminescent signal. The signal correlates with the number of viable cells, making the assay well suited for cytotoxicity studies.
# Tox21 Assay Protocol Summary: The mixture of Hek293 cell suspension and reagents were dispensed at 600cells/6 ul/well in 1536-well tissue culture treated black solid bottom plates using a Multidrop dispenser. After the assay plates were incubated at a 37 C/5% CO2 incubator for 5 hours, 23 nL of compounds dissolved in DMSO, positive and negative controls was transferred to the assay plate by a pintool work station. The plates were incubated at 37 C for 40 hours. The luminescence intensity were measured at 0h, 8h, 16h, 24h, 32h and 40h time points using ViewLux plate reader during compound treatment.
# % is scaled to controls: 0 for no effect and ±100 for the full control effect; potency is read from the fitted curve at half-maximal effect.
SMILES,"activity change, negative = cytotoxicity",Potency
C[Si](NC1CCCCC1)(NC1CCCCC1)NC1CCCCC1,1.05%,
CCCCC(CC)COC(=O)COc1ccc(Cl)cc1C (stereo not given),24.9%,
C[C@@H]1C[C@H]2[C@@H]3CCC4=CC(=O)C=C[C@]4(C)[C@@]3(F)[C@@H](O)C[C@]2(C)[C@H]1C(=O)CO,1.33% [at 35.3 µM],
CCOC(=O)C(C)Oc1ccc(Oc2nc3ccc(Cl)cc3o2)cc1 (stereo not given),,21.9 µM (active)
CC(C)C(OC(=O)c1ccccc1)C(C)(C)COC(=O)c1ccccc1 (stereo not given),-21.5%,
Nc1ccc(C(=O)OCCCOC(=O)c2ccc(N)cc2)cc1,,43.6 µM (active)
C=CC(=O)NCOCC(C)C,-9.01%,
c1ccc(COCc2ccccc2)cc1,3.75%,
CC(=O)OCC(=O)[C@@]12OC(C)(C)O[C@@H]1C[C@H]1[C@@H]3C[C@H](F)C4=CC(=O)C=C[C@]4(C)[C@@]3(F)[C@@H](O)C[C@@]12C,-0.921% [at 35.3 µM],
CCOC(=O)OCC,1.55%,
C[N+]1(C)CCC(=C(c2ccccc2)c2ccccc2)CC1,14.3% [at 35.3 µM],
CC1(C)C(=O)N(Br)C(=O)N1Cl,7.67%,
CC(C)CCCCCCOC(=O)CCCCC(=O)OCCCCCCC(C)C,1.45%,
Cc1ccc(S)cc1,10.5%,
NC(=O)Nc1ccc(Cl)cc1,4.98%,
CCCCC(CC)C(=O)OCCOCCOCCOCCOC(=O)C(CC)CCCC (stereo not given),-34.2%,
Cc1ccnc2ccccc12,7.14%,
COc1ccc(C(=O)c2cccc(O)c2)c(OC)c1,-11.6%,
O=C(O)Cc1ccc(-c2ccccc2)cc1,19.9% [at 35.3 µM],
CCCOc1ccc(S(=O)(=O)N2CCN(CC)CC2)cc1-c1nc2c(CC)n(Cc3ccccn3)nc2c(=O)[nH]1,-15.7%,

SMILES,"activity change, negative = cytotoxicity",Potency
OCCSc1ccccc1,8.98%,
COc1ccc(CCC(=O)c2c(O)cc(O[C@@H]3O[C@H](CO)[C@@H](O)[C@H](O)[C@H]3O[C@@H]3O[C@@H](C)[C@H](O)[C@@H](O)[C@H]3O)cc2O)cc1O,3.24%,
O=C(OCCOCCO)c1ccccc1Nc1cccc(C(F)(F)F)c1,-10.7% [at 35.3 µM],
CCC(C(=O)OCCN(CC)CC)c1ccccc1 (stereo not given),4.87% [at 35.3 µM],
CCCCCCCCCCOS(=O)(=O)O,-6.02%,
CC1C2CC(CC2C2CCCC(O)C2)C1(C)C (stereo not given),-25.7%,
O=C(CCCCCCCCC#CI)Oc1ccccc1,-7.43% [at 35.3 µM],
CCn1cc(C(=O)O)c(=O)c2cc(F)c(N3CCNCC3)nc21,1.8% [at 35.3 µM],
Cc1cc(OI)c(C(C)C)cc1-c1cc(C(C)C)c(OI)cc1C,-2.2% [at 35.3 µM],
CCCCCCCCCOC(C)=O,7.82%,
C=CCCCCCCCCCCCCCCCC,-0.881% [at 6.97 µM],
CC(CCc1ccc2c(c1)OCO2)NN (stereo not given),1.22% [at 35.3 µM],
CO[C@H]1O[C@H](CO)[C@@H](O)[C@H](O)[C@H]1O,11.1%,
C(=C\c1ccccc1)/CN1CCN(C(c2ccccc2)c2ccccc2)CC1,-23.3% [at 35.3 µM],
CN1CCN(c2c(F)cc3c(=O)c(C(=O)O)cn4c3c2OCN4C)CC1,1.15% [at 15.8 µM],
CCN(CC)CCNC(=O)c1ccc(NC(C)=O)cc1,0.973% [at 35.3 µM],
O=C(NCCCN1CCOCC1)c1ccc(Cl)cc1,11.7% [at 35.3 µM],
C[Si]1(C)O[Si](C)(C)O[Si](C)(C)O1,1.39%,
CCCCCCCCCCCC[N+](C)(C)CCCS(=O)(=O)[O-],0.208%,
CC1=C(/C=C/C(C)=C\C=C\C(C)=C\C(=O)O)C(C)(C)CCC1,-8.74%,
